Compounds with a hit are over-represented: about 2.4% of the library has one in this group of screens.
D2 antag = antagonizes the human D2 dopamine receptor | inhibition, % at 10 µM | 2% of 340,000 active | AID 485344 | HEK293 TREx D2 cells, calcium flux, dopamine EC80; in the data active = inhibition above about 30%; inactive = below that, where a call was filed; note: 0% is about no effect
Target sequence (P14416 whole entry, looked up): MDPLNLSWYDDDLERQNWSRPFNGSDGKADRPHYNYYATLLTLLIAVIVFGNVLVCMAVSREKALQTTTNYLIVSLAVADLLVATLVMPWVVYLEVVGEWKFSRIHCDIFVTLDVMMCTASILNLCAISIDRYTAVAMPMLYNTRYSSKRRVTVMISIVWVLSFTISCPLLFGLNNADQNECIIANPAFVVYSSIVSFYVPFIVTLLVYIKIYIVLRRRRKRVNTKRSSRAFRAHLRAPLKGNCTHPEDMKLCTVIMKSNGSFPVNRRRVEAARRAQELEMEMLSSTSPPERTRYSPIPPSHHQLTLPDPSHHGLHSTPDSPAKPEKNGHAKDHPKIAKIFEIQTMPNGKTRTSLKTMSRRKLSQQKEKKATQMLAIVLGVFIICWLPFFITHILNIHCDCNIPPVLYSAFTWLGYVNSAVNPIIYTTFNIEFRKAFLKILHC
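Tetracycline-induced HEK293 T-REx cells expressing D2 force-coupled to calcium signalling were dye-loaded, exposed to compound for 180 s, then challenged with an EC80 of dopamine; calcium flux was followed kinetically for a further 180 s.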
D2 ag-1 = human D2 receptor agonism in beta-arrestin assay; DiscoveRx PathHunter D2 beta-arrestin, luminescence, 90 min; 100% = 57 uM dopamine signal; 0.084% of 360,000 active; P14416; AID 624465; activation, % (concentration not given with the values); in the data active = activation above about 40%
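Agonist mode: compounds alone added to overnight-plated D2 PathHunter cells for 90 min at 37 C, with 57 uM final dopamine (EC100) defining full response. Beta-arrestin recruitment detected by chemiluminescent reagent, read after 1 h at ambient temperature.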
D2 ag-2 = activates the human D2 dopamine receptor; activation, % at 2 µM; P14416; HEK293 T-REx D2 cells, calcium flux agonist mode; AID 485358; 0.53% of 340,000 active;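 active = activation over 3 SD above normal in the single-dose calcium agonist read, cut at about 30% in these data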; note: 0% is about no effect
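HEK293 Trex D2 cells, tetracycline-induced, o/n 30 C 5% CO2; no-wash Ca dye, RT 30–90 min; 10-cycle baseline, 23 nl cpd added, kinetic Ca read 180 s; agonist hits = positive Ca response.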
D2 PAM-1 = human D2 receptor positive allosteric modulation | DiscoveRx D2 beta-arrestin cells, luminescence, 90 min; 100% = 57 uM dopamine signal | potentiation, % (test concentration not listed) | 0.23% of 360,000 active; in the data active = potentiation above about 50%
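D2 cells co-treated with compound plus 50 nM dopamine (EC20) for 90 min at 37 deg C to detect potentiation. Beta-arrestin recruitment was read as enzyme-fragment luminescence after 1 h at ambient temperature. Full response was set by 57 uM dopamine.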
D2 PAM-2 = positive allosteric modulators of human D2 dopamine receptor; HEK293 T-REx D2, calcium flux, EC20 dopamine potentiation; P14416; 0.34% of 340,000 active; potentiation, % at 10 µM;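 active = potentiation over 3 SD above the plate norm, cut at about 30% in these data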; note: 0% is about no effect
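Using a no-wash calcium dye in inducible, force-coupled HEK293 Trex cells expressing D2, we tracked fluorescence each second for 180 s after compound, then for 180 s after EC20 dopamine to detect augmented signalling.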
Starred values were filed as active, the others as inactive; u = inconclusive; x = not tested or not shown.

SMILES | D2 antag | D2 ag-1 | D2 ag-2 | D2 PAM-1 | D2 PAM-2
Cc1cccc(N2CCN(S(=O)(=O)c3ccc4c(c3)C(C(C)C)C(=O)N4)CC2)c1C (stereo unspecified) | x | x | 0 | x | 2
CN(C(=O)c1ccc(Br)o1)C1CCS(=O)(=O)C1 (stereo unspecified) | 37* | 1 | 0 | -1 | 9
CCOc1ccc(CNC(=O)C2Cc3ccccc3N2C(=O)CC)cc1 (stereo unspecified) | x | x | 1 | x | x
Cc1ccccc1N(C(=O)c1csnn1)C(C(=O)NC(C)(C)C)c1cccs1 (stereo unspecified) | 36* | -2 | 0 | -3 | -11
CCc1ccccc1NC(=O)C1CCN(S(=O)(=O)c2ccc3[nH]c(=O)ccc3c2)CC1 | x | x | 0 | x | 2
CN(C)S(=O)(=O)c1ccc(-c2csc(N/N=C/c3ccc(O)cc3)n2)cc1 | -8 | u | 0 | 57* | 1
Cc1ccccc1CNC(=O)c1[nH]c(C(F)(F)F)nc1-c1ccccc1 | x | -2 | x | -6 | x
COc1ccc2nc(NC(=O)C3CC(=O)N(c4ccccc4)C3)sc2c1 (stereo unspecified) | 31* | -1 | 0 | -7 | 6
CC(CSc1nnnn1-c1ccccc1)Cn1c(N2CCCC2)nc2c1c(=O)[nH]c(=O)n2C (stereo unspecified) | -10 | -4 | 1 | -11 | 6
CCN1CCc2nc(SCC(=O)Nc3ccc(OC)cc3)c(C#N)cc2C1 | 36* | -2 | 0 | -20 | -23
Cc1ccc(S(=O)(=O)N(Cc2ccccc2)Cc2ccco2)cc1 | 33* | -5 | 0 | -7 | -10
Cc1ccc(C(=O)Nc2nc(-c3ccccc3)c(-c3ccccc3)o2)cc1 | -22 | 0 | -1 | -24 | -12
Cc1ccc(C(=O)O/N=C(\N)c2ccc(Br)cc2)cc1 | 34* | u | 1 | 28 | -22
CCOC(=O)C1=CCC(c2ccccc2Cl)N(S(=O)(=O)c2ccc(C)cc2)C1 (stereo unspecified) | x | -2 | x | 1 | x
CCN1CCCC1CNC(=O)c1ccc(N2CCOCC2)c(NS(=O)(=O)c2ccc(OC)cc2)c1 (stereo unspecified) | 33* | -1 | 0 | -17 | -13
COc1cc(OC)cc(C(=O)N[C@H](C(=O)OCn2nnc3ccccc3c2=O)C(C)C)c1 | -12 | -4 | -1 | -7 | 31*
Cc1c(C(=O)N2CC3(CC(c4cccc(NC(=O)[C@H]5CCC(=O)N5)c4)=NO3)C[C@@H]2C(N)=O)cc([N+](=O)[O-])cc1[N+](=O)[O-] (stereo partly specified) | -10 | 7 | 0 | 74* | 1
CC(=O)c1sc(NC(=O)c2cc(=O)c3ccccc3o2)nc1C | 4 | 3 | 0 | 68* | 3
CN(C)S(=O)(=O)c1ccc(NC(=O)CN2CCC(Cc3ccccc3)CC2)cc1 | -1 | -2 | 2 | -3 | -6
O=S(=O)(c1ccccc1)N1CCN(CC2CC3C=CC2C3)CC1 (stereo unspecified) | 0 | -4 | -1 | -9 | -2
C=CCNc1nc(N2CCCCC2)c(C#N)c2c1CN(Cc1ccccc1)CC2 | 72* | -5 | 0 | -44 | -13
CCOC(=O)c1cc2c(=O)n3ccccc3nc2n(CCOC)c1=NC(=O)C(C)(C)C | -14 | -1 | 0 | 11 | -11
CC(C)CCNC(=O)C1CCC(CNS(=O)(=O)c2ccc(Cl)cc2)CC1 (stereo unspecified) | 34* | -2 | -3 | -7 | 4
Cc1ccc(C(=O)N/C(=C/c2cccnc2)C(=O)N2CCCCCC2)cc1 | 1 | 0 | -1 | -11 | 13
CCN(CC(=O)Nc1c(F)cccc1F)C(=O)Cc1csc(-c2ccccc2)n1 | 35* | -5 | -1 | -7 | -5
SMILES | D2 antag | D2 ag-1 | D2 ag-2 | D2 PAM-1 | D2 PAM-2
CCC(C)(C)NC(=O)C(c1cccn1C)N(Cc1ccc(OC)cc1)C(=O)Cn1nnc2ccccc21 (stereo unspecified) | 30* | -1 | 1 | -5 | 9
CCOc1ccc(CCN2C(=S)N([C@@H](CC(C)C)CN3CCCC3CN3C(=S)NC[C@@H]3CC(C)C)C[C@@H]2CC(C)C)cc1 (stereo partly specified) | x | -4 | x | -8 | x
CC(C)CCn1c(O)c(N=NC(=O)c2ccco2)c2ccccc21 | 31* | -3 | 3 | -7 | -2
O=C(COc1ccc(S(=O)(=O)NC2CCCCC2)cc1)Nc1ccc(C(F)(F)F)cc1 | x | x | 1 | x | -11
COc1ccc(N2CCN(C(=O)c3cccn4c(=O)c5ccc(Cl)cc5nc34)CC2)cc1 | x | x | 1 | x | 3
CCOC(=O)c1c(C)[nH]c(C)c1C(=O)COC(=O)c1ccc(O)cc1 | -7 | 0 | 4 | -3 | 12
O=C(Nc1cc2c(cc1Cl)-c1ccc([N+](=O)[O-])cc1C2=NO)C(F)(F)F | x | 2 | x | -5 | x
O=C(c1cccs1)N(Cc1ccco1)Cc1cc2ccccc2[nH]c1=O | 60* | -2 | 1 | -4 | -22
CC(C)C(C(=O)Nc1ccc2c(c1)OCCO2)N1C(=O)c2ccccc2C1=O (stereo unspecified) | -5 | -4 | 1 | -8 | -6

Screening data as filed in PubChem BioAssay.
